Measurements published in PubChem BioAssay AID1347383 (Zoeller Lab, School of Medicine, Boston University, 2020).
Calls of active or inactive are those of the source.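 Rule for the calls: active = cell survival after UV exposure 2 SD above solvent-only control wells at 10 µM, confirmed on one or two repeats; inactive = the rest.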

Experiment: cell survival after pyrene fatty acid photosensitization – ZR-82 cells, Analyticon library, screen 2, phospholipid biosynthesis inhibitor project, primary screen (AID 1347383);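 note: survival reflects blocked phospholipid synthesis cutting uptake of the phototoxic fatty acid; compound and fatty acid exposure 3 h then viability read next day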
Settings: ZR-82 CHO cells, pyrene-fatty acid UV killing, CellTiter Blue; at 10 µM; peroxisome-deficient CHO-K1 variant; with DGAT-1, DGAT-2 and ACAT inhibitors

Row | Compound | outcome
1 | COc1cc(C[C@H]2C(=O)OC[C@@H]2Cc2ccc(OC)c(OC)c2)ccc1O | inactive
2 | CC1C=CC2CCCCC2C1CCC1CC(O)CC(=O)O1 (stereo unspecified) | inactive
3 | C=C(C)[C@@H]1Cc2cc3c(cc2O1)OC[C@@]1(O)c2ccc(O)cc2O[C@@H]31 | inactive
4 | CC(C)CNC(=O)/C=C/C=C/Cc1cccs1 | inactive
5 | CCC/C=C\C/C=C\CCCC/C=C\Cc1cc(O)cc(O)c1 | inactive
6 | CC(C)=CCC/C(C)=C/CC(O)/C(C)=C/Cc1cc(C(=O)O)ccc1O (stereo unspecified) | inactive
7 | CCC(O)/C=C1\OC(=O)C2=C1CCC=C2 (stereo unspecified) | inactive
8 | C/C=C/C=C/[C@H]1Cc2cc(O)cc(O)c2O1 | inactive
9 | CC1=C(C)C(=O)OC(C(C)C2C(O)CC3C4C5OC5C5(O)CC=CC(=O)C5(C)C4CCC32C)C1 (stereo unspecified) | inactive
10 | COc1c2cccc(C)c2c(C=O)c2c(COC(C)=O)coc12 | inactive
11 | O=C(O)COC(=O)CCCCCCCO | inactive
12 | CC[C@H](C)C(=O)O[C@H]1CCC=C2C=C[C@H](C)[C@H](CC[C@H]3C[C@@H](O)CC(=O)O3)[C@H]21 | inactive
13 | COc1cc(/C=C/C(=O)O)cc(OC)c1OC | inactive
14 | C/C=C(\C)C(=O)O[C@@H]1[C@@H](C(C)C)[C@@H](OC(C)=O)C=C(CO)[C@@H]1O | inactive
15 | C=CC(=C)CCC1(C)C(C)CC(O)C23C(=CC(OC(C)=O)CC12)C(OC)OC3OC(C)=O (stereo unspecified) | inactive
16 | CCCCCCCCCCCc1cc(O)cc(O)c1 | inactive
17 | COc1ccc(CCc2cc(OC)cc(=O)o2)cc1 | inactive
18 | COc1cc(C[C@H]2COC[C@@H]2Cc2ccc(O)c(OC)c2)ccc1O | inactive
19 | OCc1ccccc1O[C@@H]1O[C@H](CO)[C@@H](O)[C@H](O)[C@H]1O | inactive
20 | CC(C)(O)C(O)Cc1ccc2c(c1O)COC2 (stereo unspecified) | inactive
21 | C=C1C[C@]23C[C@H]1CC[C@H]2[C@]1(C)CCC[C@@]2(COC(C)=O)C(=O)O[C@H]([C@H]21)[C@@H]3OC(C)=O | active
